Assay [1] is described as follows: reducers of endogenous Her2 protein level, primary screen, SKBR3 breast tumor cells, AlphaScreen, ATP viability (AID 461;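 active = Her2 level under about 52% in both replicate screens, with viability over 70% of control, limit read from the data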;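 as to Her2 level: lower value means less Her2 protein in the cells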;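 as to viability: percent of carrier control wells set as 100% viability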). Conditions: 18-24 h, measured here: SKBR3 viability, ATP luminescence, at 10 µM.
Assay [2] addresses Receptor tyrosine-protein kinase erbB-2 (Homo sapiens) (UniProt P04626). The description is as above. As to conditions: 18-24 h, at 10 µM, stronger effect = lower value.
The nature of assay [3]: SK-BR-3 cell growth inhibitors, pilot screen, 24 h, human (AID 572;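 active = viability at or below 10% of carrier control in both of two separate runs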;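 also: compound exposure lasted between 18 and 24 h rather than exactly 24 h; 100% = carrier-treated control wells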). Conditions: SK-BR-3 viability, CellTiter-Glo luminescence, at 10 µM, stronger effect = lower value. A general note: In ATP-based viability assays light output follows the ATP content of the culture.
Assay [4] can be described thus: HUVEC growth inhibition – cell-based, human, primary screen (AID 575;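 active = viability at or below 30% in both replicate assays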;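 also: 100% = median of untreated cell wells with 0.1% DMSO on each plate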). As to conditions: HUVEC proliferation, CellTiter-Glo luminescence, 72 h; at 10 µM; stronger effect = lower value.
A short description of assay [5]: growth inhibitors of H69AR lung tumor, primary screen, human, duplicate replicates (AID 580).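 Also: 100% = mean luminescence of untreated wells and 0% = no signal.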 Conditions: H69AR lung tumor cells viability, ATP luminescence, 72 h; at 10 µM; stronger effect = lower value.
Assay [6] is described as follows: reversal of MRP1-mediated doxorubicin resistance, pilot screen, H69AR cells, doxorubicin co-treatment (AID 601;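 active = viability loss from added drug above about 55%, and viability with drug at most 40%, in both replicates, limit read from the data, passing the limit was not always enough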). Conditions: CellTiter-Glo, 72 h, at 10 µM; for differential viability (reversal): stronger effect = higher value.
Assay [7] can be described thus: 384-well plate pilot, post-Golgi transport modulator project, inhibition of yeast transport mutant growth (AID 636; in the data active = inhibition above about 31%). Conditions: absorbance 615 nm, about 18 h, stronger effect = higher value.
The nature of assay [8]: growth suppression of yeast trafficking mutant, preliminary HTS, modulators of trafficking downstream of Golgi apparatus project, 1536-format plate, OD 615 nm (AID 637; in the data active = inhibition above about 30%). Conditions: yeast transport mutant growth, absorbance 615 nm, 18 h; stronger effect = higher value.
Assay [9] can be described thus: OD615 S. cerevisiae growth inhibition, permissive medium, pilot counter-assay, permissive growth control for S. cerevisiae lifespan shortening project (AID 705;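 active = growth inhibition above 25% in both replicates, a cutoff set 3 SD above the mean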). As to conditions: OD615, 24 h, at 10 µM, stronger effect = higher value.
The nature of assay [10]: Restrictive medium S. cerevisiae growth inhibition, OD615, pilot screen of yeast lifespan reduction project, restrictive growth control (AID 706;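 active = growth inhibition above a set limit, 3 SD over mean compound inhibition, in both replicates, cut at about 43% in these data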;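 also: modified DeaD lifespan yeast strain shifted to restrictive glucose medium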). As to conditions: OD615, 48 h, at 10 µM, stronger effect = higher value.
A short description of assay [11]: viability gain of MRP-1-high H69AR cells under doxorubicin, pilot screen, MRP-1 activator project, CellTiter-Glo, duplicate (AID 807;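 active = viability increase at or above a cutoff of the median across tested compounds plus 3 SD, cut at about 8.5% in these data, passing the limit was not always enough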;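 also: compound pretreatment 18-22 h then 72 h combined with doxorubicin; 0% = doxorubicin alone and 100% = vehicle without doxorubicin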). As to conditions: H69AR viability with doxorubicin, CellTiter-Glo luminescence; at 10 µM; stronger effect = higher value.
A short description of assay [12]: growth suppression of beta-catenin knockout HCT116, pilot screen, human colon tumor cells (AID 823;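 active = cell viability at or below a set limit in both duplicate runs, the limit being the all-compound median minus 4 SD, cut at about 23% in these data, passing the limit was not always enough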;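 also: 0% = wells killed by 20 µM Hyamine and 100% = untreated DMSO cell wells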). Conditions: CellTiter-Glo, 60 h, at 10 µM, stronger effect = lower value.
The nature of assay [13]: growth suppression of PTEN-deleted HCT116, pilot screen, cell-based, HCT116 clonal line, CellTiter-Glo (AID 824;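 active = viability at or below 27.92% in each of two runs, the all-compound median minus 4 SD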;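 also: 0% = 20 µM Hyamine control and 100% = vehicle cell control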). Conditions: 60 h, at 10 µM, stronger effect = lower value.
Assay [14] can be described thus: inhibitors of the yeast RAM network, pilot screen, dse1pr::URA3 reporter, 5-FOA selection (AID 869;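 active = inhibition over a set limit, the all-compound mean plus 3 SD, in both replicate runs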;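 also: 0% = DMSO wells with no growth and 100% = 10 µM 1-NA-PP1 with full growth; RAM network block rescues cells from 5-FOA so hits raise OD615 growth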). As to conditions: S. cerevisiae dse1pr::URA3 5-FOA growth, OD615, 2 d; at 10 µM; stronger effect = higher value; strain carries analog-sensitive mutant Cbk1 kinase.
Assay [15] is described as follows: RAM signaling pathway blockade in yeast – S. cerevisiae, Pdr1DBD-CYC8 efflux-inhibited sensitized strain, primary screen (AID 1298;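 active = RAM network inhibition above 8.4% in each of two replicates, 3 SD over the compound average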;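 also: 0% = DMSO untreated cells without growth and 100% = 10 µM 1-NA-PP1 full growth; higher means more yeast growth rescued from 5-FOA killing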). Conditions: S. cerevisiae cbk1-as DSE1-URA3 strain, 5-FOA growth OD615, 2 d; at 50 µM; stronger effect = higher value.
Where [16] appears, read: H69AR cells + 2 uM doxorubicin, measured here: viability with 2 uM doxorubicin, stronger effect = lower value.
[17] abbreviates: H69AR cells, compound alone cytotoxicity.

Results filed as inconclusive are left out. The source made the active and inactive calls.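 The calls were made as follows, unless noted: active = viability at or under a set limit in both replicates, limit being median viability minus 3 SD (cut at about 48% in these data, passing the limit was not always enough); inconclusive = at or under the limit in just one replicate; inactive = at or above the limit in both replicates.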

Broadly, the viability is a read-out of living cells in per cent, often relative to untreated cells. What is called inhibition is the relative decrease from the control value, in per cent.

Sequence of Receptor tyrosine-protein kinase erbB-2 (Homo sapiens) (P04626 whole entry, looked up): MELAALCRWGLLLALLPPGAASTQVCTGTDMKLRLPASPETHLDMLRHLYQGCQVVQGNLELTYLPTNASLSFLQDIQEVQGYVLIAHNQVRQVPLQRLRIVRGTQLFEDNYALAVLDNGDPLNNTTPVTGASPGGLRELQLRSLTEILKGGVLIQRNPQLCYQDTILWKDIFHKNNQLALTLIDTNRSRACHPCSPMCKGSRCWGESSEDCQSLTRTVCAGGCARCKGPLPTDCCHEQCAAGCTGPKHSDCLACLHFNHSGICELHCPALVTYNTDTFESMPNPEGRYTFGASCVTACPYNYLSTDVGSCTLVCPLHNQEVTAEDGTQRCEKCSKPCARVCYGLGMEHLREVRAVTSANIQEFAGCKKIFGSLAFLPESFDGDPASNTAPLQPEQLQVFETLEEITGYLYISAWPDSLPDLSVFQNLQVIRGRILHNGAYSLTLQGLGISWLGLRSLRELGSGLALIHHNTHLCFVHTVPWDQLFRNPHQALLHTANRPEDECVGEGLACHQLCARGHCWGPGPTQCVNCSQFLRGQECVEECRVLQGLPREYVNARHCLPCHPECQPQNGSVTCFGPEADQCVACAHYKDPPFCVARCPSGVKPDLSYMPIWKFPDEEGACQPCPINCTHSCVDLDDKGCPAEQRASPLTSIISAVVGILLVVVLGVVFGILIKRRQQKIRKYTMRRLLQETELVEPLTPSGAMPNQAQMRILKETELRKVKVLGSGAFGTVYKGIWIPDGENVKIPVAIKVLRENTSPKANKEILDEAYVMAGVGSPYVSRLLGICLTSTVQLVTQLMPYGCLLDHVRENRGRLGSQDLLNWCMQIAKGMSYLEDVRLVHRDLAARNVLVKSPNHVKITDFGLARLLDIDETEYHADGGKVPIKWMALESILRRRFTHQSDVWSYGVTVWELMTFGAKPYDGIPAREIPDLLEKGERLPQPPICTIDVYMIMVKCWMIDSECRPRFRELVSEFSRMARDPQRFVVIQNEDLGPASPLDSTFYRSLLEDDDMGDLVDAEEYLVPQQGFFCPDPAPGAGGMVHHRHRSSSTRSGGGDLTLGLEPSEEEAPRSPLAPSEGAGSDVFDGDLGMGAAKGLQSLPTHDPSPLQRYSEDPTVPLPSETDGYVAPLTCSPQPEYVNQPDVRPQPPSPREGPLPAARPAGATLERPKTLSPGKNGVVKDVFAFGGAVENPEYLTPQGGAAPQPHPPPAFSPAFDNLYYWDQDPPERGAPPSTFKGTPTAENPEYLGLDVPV

As for `COc1ccc(S(=O)(=O)N2CCC(C(=O)Nc3c(F)cccc3F)CC2)cc1`, the viability in [1] is 88.5%; in assay [3], 88.5% (inactive); in assay [4], 96.5% (inactive); in assay [5], 97.6% (inactive); in assay [6] (setting [16]) it was 96.8%; in [6] (setting [17]), 97.6%. Further, the viability is 99.6% (inactive) in assay [12] and 101% (inactive) in assay [13]. Moreover, the Her2 level in assay [2] was 111% (inactive). In assay [6] (H69AR cells + 2 uM doxorubicin), the differential viability (reversal) was 0.885% (inactive). Besides, the results for the inhibition in assay [7], in assay [8] and in assay [14] were 0.93% (inactive), -4.17% (inactive) and 3.77% (inactive), respectively. Moreover, the growth inhibition in [9] is -11.9% (inactive); in [10] it was -14.8% (inactive). Further, in [11], the viability increase is -2.23% (inactive). In addition, in assay [15], the RAM network inhibition is 3.07% (inactive).
For the compound `CC1=C(C)CC2C(=O)N(c3cccc4ccccc34)C(=O)C2C1` (stereo not given), the viability in assay [1] was 104%; in [3], 104% (inactive); in assay [4], 80.1% (inactive); in assay [5], 85.7% (inactive); in assay [6] (setting [16]), 83.2%; in [6] (setting [17]) it was 85.7%. Besides, the viability in assay [12] is 100% (inactive); in assay [13] it was 96.5% (inactive). The Her2 level in assay [2] is 114% (inactive). The differential viability (reversal) in [6] (H69AR cells + 2 uM doxorubicin) is 2.52% (inactive). Besides, the figures for the inhibition in assay [7], in [8] and in assay [14] were -6.53% (inactive), -11.3% (inactive) and 0.295% (inactive), respectively. The figures for the growth inhibition in assay [9] and in assay [10] were 75.2% (active) and 67.6% (active), respectively. In addition, the viability increase in assay [11] is -0.78% (inactive). Further, the RAM network inhibition in assay [15] is 2.23% (inactive).
Consider `CC(NC(=O)c1noc2c1CCCCC2)c1ccccc1` (stereo not given), for which the viability in [1] is 85.5%; in assay [3] it was 85.5% (inactive); in [4], 89.1% (inactive); in assay [5], 110% (inactive); in assay [6] (setting [16]), 91.7%; in assay [6] (setting [17]), 110%. Moreover, the viability was 100% (inactive) in assay [12] and 102% (inactive) in assay [13]. Besides, the Her2 level in [2] was 93.5% (inactive). In [6] (H69AR cells + 2 uM doxorubicin), the differential viability (reversal) is 18.1% (inactive). The inhibition was -3.59% (inactive) in assay [7], -2% (inactive) in assay [8] and -0.27% (inactive) in [14]. The growth inhibition in assay [9] was -16.4% (inactive); in assay [10], -14.1% (inactive). Moreover, the viability increase in [11] was 1.66% (inactive). Also, the RAM network inhibition in assay [15] was 1.85% (inactive).
For the compound `Cc1cc(NC(=O)CS(=O)(=O)c2cn(Cc3cccc(F)c3)c3ccccc23)no1`, the viability was 124% in [1]; 124% (inactive) in assay [3]; 69.7% (inactive) in [4]; 92.7% (inactive) in assay [5]; 88.7% in assay [6] (setting [16]); 92.7% in [6] (setting [17]). Moreover, the viability was 65.8% (inactive) in assay [12] and 72.2% (inactive) in [13]. Besides, the Her2 level in assay [2] was 75.5% (inactive). Besides, the differential viability (reversal) in assay [6] (H69AR cells + 2 uM doxorubicin) is 3.98% (inactive). For the same compound, the inhibition in assay [7] is -6.62% (inactive); in assay [8] it was -4.67% (inactive); in [14], 1.3% (inactive). Moreover, the growth inhibition in [9] was -5.79% (inactive); in assay [10], -24.3% (inactive). Further, the viability increase in assay [11] is -1.03% (inactive). The RAM network inhibition in assay [15] is 5.39% (inactive).
As to `CC(C)c1nnc(NC(=O)C2CCCCC2)s1`, the viability in [1] was 98.5%; in assay [3], 98.5% (inactive); in assay [4], 96.5% (inactive); in assay [5], 99.5% (inactive); in assay [6] (setting [16]), 93.8%; in assay [6] (setting [17]), 99.5%. Further, the viability in assay [12] is 99.7% (inactive); in [13], 97.1% (inactive). Moreover, in [2], the Her2 level was 97% (inactive). In addition, the differential viability (reversal) in assay [6] (H69AR cells + 2 uM doxorubicin) is 5.75% (inactive). The inhibition in assay [7] was -4.13% (inactive); in assay [8] it was 0.83% (inactive); in assay [14], -0.59% (inactive). Moreover, the values for the growth inhibition in [9] and in assay [10] were -3.55% (inactive) and 0.755% (inactive), respectively. Further, in [11], the viability increase is -0.65% (inactive). For the same compound, the RAM network inhibition in assay [15] is -2.03% (inactive).

(Values after PubChem BioAssay.)
